According to PMC4336329 (PLoS ONE, 2015):
The whole screen tested about 310,000 compounds, of which about 14,000 (4.5%) showed an effect of 50% or more. The effect is printed as a negative number. Many of the other results were omitted from the sample, so strong results are more common in it than they were.

Target: human ether-à-go-go-related gene (hERG) potassium channel (human, UniProt Q12809)
Assay: primary screen, population patch clamp on CHO cells stably expressing hERG; higher = less effect of the substance
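Note: peak tail current of the secondary pulse compared with the same well before compound.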

Sequence of human ether-à-go-go-related gene (hERG) potassium channel (Q12809 whole entry, looked up): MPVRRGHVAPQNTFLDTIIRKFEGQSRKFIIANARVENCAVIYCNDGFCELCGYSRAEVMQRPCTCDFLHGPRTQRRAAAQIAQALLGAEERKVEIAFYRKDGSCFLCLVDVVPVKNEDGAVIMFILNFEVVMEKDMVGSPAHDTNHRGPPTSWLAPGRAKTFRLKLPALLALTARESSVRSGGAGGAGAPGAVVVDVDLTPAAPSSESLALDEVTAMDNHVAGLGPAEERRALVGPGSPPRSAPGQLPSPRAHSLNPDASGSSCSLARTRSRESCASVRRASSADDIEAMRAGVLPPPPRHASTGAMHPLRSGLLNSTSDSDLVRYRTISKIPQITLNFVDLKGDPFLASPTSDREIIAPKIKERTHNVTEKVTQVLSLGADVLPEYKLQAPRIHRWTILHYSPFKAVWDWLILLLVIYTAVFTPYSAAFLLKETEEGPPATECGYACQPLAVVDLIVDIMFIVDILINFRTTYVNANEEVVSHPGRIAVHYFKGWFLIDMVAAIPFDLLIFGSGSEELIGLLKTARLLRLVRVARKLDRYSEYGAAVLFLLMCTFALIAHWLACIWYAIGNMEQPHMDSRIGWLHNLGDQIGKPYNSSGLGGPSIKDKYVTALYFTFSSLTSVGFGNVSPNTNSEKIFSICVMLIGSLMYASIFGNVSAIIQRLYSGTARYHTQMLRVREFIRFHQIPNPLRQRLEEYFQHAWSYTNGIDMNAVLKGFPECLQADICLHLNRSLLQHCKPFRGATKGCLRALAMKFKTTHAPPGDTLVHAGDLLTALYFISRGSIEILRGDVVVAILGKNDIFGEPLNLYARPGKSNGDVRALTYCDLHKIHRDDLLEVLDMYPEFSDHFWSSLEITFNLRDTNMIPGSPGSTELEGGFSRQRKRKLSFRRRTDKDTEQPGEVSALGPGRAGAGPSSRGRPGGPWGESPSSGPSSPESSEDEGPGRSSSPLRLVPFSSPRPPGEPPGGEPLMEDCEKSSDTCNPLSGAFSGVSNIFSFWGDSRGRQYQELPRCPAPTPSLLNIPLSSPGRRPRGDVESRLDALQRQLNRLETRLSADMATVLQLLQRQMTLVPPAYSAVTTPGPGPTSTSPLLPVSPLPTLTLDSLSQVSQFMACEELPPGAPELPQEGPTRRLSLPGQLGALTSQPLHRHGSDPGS

SMILES	hERG current change (%, negative = inhibition) at 10uM
Fc1ccc(CN2CCCCCCC2)cc1F	-24%
O=C(CN1C2CCCC1CC(NC(=O)C1CCCCC1)C2)Nc1ccccc1 (stereo not shown)	-27%
CC(C)(C)OC(=O)N1CC(O)CC1C(=O)OCC(=O)c1ccccc1 (stereo not shown)	5.86%
Cc1cc(=O)oc2ccc(OC(=O)c3cccc(S(=O)(=O)N4CCOCC4)c3)cc12	-70.5%
CCCCN1CCNC[C@@H]1Cc1ccc(O)cc1	16%
COc1ccc(N2CCN(CC(=O)Nc3ccc(C)cc3)CC2)cc1	-18.7%
COc1ccc(F)cc1C(=O)C1CCCN(Cc2c[nH]c3ccccc23)C1 (stereo not shown)	-63.8%
Cc1cc(C)c2cc(CN(CCO)C(=O)NC3CCCCC3)c(=O)[nH]c2c1	-3.62%
CCOC(=O)N1CCN(C(=O)C2CCN(S(=O)(=O)c3c(C)cc(C)cc3C)CC2)CC1	-22.9%
CN1C(=O)NC(c2ccccc2Cl)C2=C1CC(C)(C)CC2=O (stereo not shown)	5.71%
CC(=O)c1cccc(NC(=O)C2CCCN(S(C)(=O)=O)C2)c1 (stereo not shown)	8.02%
O=C(CCCNS(=O)(=O)c1cccs1)N1CCN(c2cccc(Cl)c2)CC1	-56.9%
CCc1cccc(Nc2cc(C)nc3nc(C)nn23)c1	-25.3%
CCOc1ccc(OCCC(=O)NNC(=O)c2nn(C)c(=O)c3ccccc23)cc1	-13.1%
CCOC(=O)C1(CCOc2ccccc2)CCN(Cc2ccc(F)c(OC)c2)CC1	-35.3%
c1ccc(-c2ncc(CN3CCN(c4ccccn4)CC3)[nH]2)cc1	-14.1%
O=c1cc[nH]c2c(C(F)(F)F)cccc12	-0.945%
O=C(C1CC1)N1CCN(c2ccnc3cc(Cl)ccc23)CC1	-73.6%
O=C(COc1ccc(Cl)cc1)NCC(=O)N/N=C/c1cccs1	12%
COc1nc(OC)nc(N2CCC(NC(=O)C(Cc3ccc(C(C)C)cc3)NC(C)=O)CC2)n1 (stereo not shown)	5.87%

SMILES	hERG current change (%, negative = inhibition) at 10uM
O=C(Nc1c(C(=O)N2CCOCC2)cnn1-c1ccccc1)c1ccc([N+](=O)[O-])cc1	-16%
O=C(CN1CCNCC1)Nc1ccccc1Cl	-2.06%
Cc1oc2c(CN3CCCCC3C)c(O)ccc2c(=O)c1-c1ccc(Br)cc1 (stereo not shown)	-50.9%
C/C(=N\NC(N)=O)c1ccc(-n2ccnc2)cc1	10.9%
CCOCCCN1CN(Cc2ccco2)CNC1=S	7.86%
Cc1cc(Cl)c(OCCCN2CCCCC2)c(Br)c1.O=C(O)C(=O)O	-68.1%
CCOC(=O)CC(=O)CSc1nc(-c2ccccc2)cc(-c2ccccc2)c1C#N	10.1%
CCOC(=O)C1=C(O)/C(=C\c2ccc(O)c(OCC)c2)N=C1C	8.17%
Cc1cc(C(C)(C)C)ccc1OCCOCCN1CCCC1	-44.5%
CCCn1c(=N)c(C#N)cc2c(=O)n3ccccc3nc21	-9.89%
CC(=O)N1CCc2cc(S(=O)(=O)NC(C(=O)Nc3nc(C)cs3)C(C)C)ccc21 (stereo not shown)	8.38%
CC(=O)N1CC(=O)Nc2ccc(C)cc2C1c1ccccc1 (stereo not shown)	14.7%
CCN(C(=O)COC(=O)c1[nH]c(C)c(C(C)=O)c1C)c1c(N)n(Cc2ccccc2)c(=O)[nH]c1=O	0.295%
O=C(CN(CC(=O)N1CCOCC1)S(=O)(=O)c1ccc(Br)s1)N1CCOCC1	12.8%
Fc1ccc(CN2CCN(c3ncnc4scc(-c5ccc(F)cc5)c34)CC2)cc1	5.9%
O=c1ccnc(Nc2ccc(Cl)cc2)[nH]1	-10.3%
CN1CCc2nc(SCc3ccc(Cl)cc3)c(C#N)c(-c3cccs3)c2C1	-66.2%
O=C(OCc1cc(-c2ccccc2)no1)c1ccc2ccccc2n1	12.2%
Cc1ccc(-c2csc(NC(=O)CCNC(=O)c3ccco3)n2)cc1	5.76%
COc1cc(NC(=O)C(C)N2CCN(C(=O)C3CC3)CC2)cc(OC)c1 (stereo not shown)	-16.1%

SMILES	hERG current change (%, negative = inhibition) at 10uM
Cc1ccc(N2CC(O)Cn3c2nc2c3c(=O)[nH]c(=O)n2C)cc1 (stereo not shown)	13.3%
CSc1ccc(/C=N/n2c(C)cc(C)cc2=O)cc1	-2.09%
CCCCn1c(C)cc2cc(O)ccc21	-16.8%
COC(=O)Cc1ccc(NC(=S)NCc2ccc(F)cc2)cc1	-74.4%
COc1ccccc1NC(=S)N(CCCN1CCOCC1)Cc1cccs1	-35.6%
O=C(Nc1cccnc1)c1sc(Nc2ccccc2F)nc1-c1ccccc1	20.5%
CSc1nsc(SCC(=O)NCc2ccc(C)cc2)n1	10.1%
Cc1ccccc1NC(=O)Cc1nc(COC(=O)c2ccc(Cl)nc2)cs1	2.75%
O=C(CN1CCCC1)Nc1ccc(NC(=O)Nc2ccccc2Cl)cc1	-21.5%
Cc1c(C)n(C)c2ccc(C(=O)N3CCN(c4ccccc4)CC3)cc12	-5.05%
Cc1ccc2c(c1)S/C(=C\c1cccc[n+]1C)N2CCO.[I-]	-0.805%
Cc1nc(Cl)c2c(n1)NC1=C(O2)C(=O)CCC1	14.7%
COc1ccc(-c2noc(CN3CCCCC3c3nccn3C)n2)cc1 (stereo not shown)	-6.83%
CCN(CC)S(=O)(=O)c1cc(C)ccc1SC	12.1%
COc1ccccc1CCN1CCCC(CN(C)Cc2ccc(OCCO)cc2)C1 (stereo not shown)	-40.8%
CC(=O)Nc1cc(-c2nn(CC(=O)N3CCCCC3)c(=O)c3ccccc23)ccc1N1CCOCC1	2.8%
O=C(CN1CCN(CC(=O)Nc2ccc(F)cc2)CC1)NCC1(N2CCOCC2)CCCCC1	-73.4%
CCOC(=O)C1CCN(S(=O)(=O)c2ccc3c4c(cccc24)C(=O)N3)CC1	-54.6%
